Source: PubChem BioAssay (several laboratories)
Sampled rows, rich in hits. Any-hit rate of the full collection: about 4.4%.
tim23-1 inh – inhibits growth of tim23-1 mutant yeast; inhibition, % at 20 µM; S. cerevisiae tim23-1 growth, BacTiter-Glo luminescence, 24 h; 330,000 tested, 1.3% active;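 active = growth inhibition of the mutant yeast at or above 50%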;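 also: temperature-sensitive mutant grown at 25 °C; plate controls were DMSO-treated mutant yeast for no effect and medium wells lacking yeast for full effect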
tim10-1 inh – growth inhibitors of tim10-1 mutant yeast; inhibition, % at 20 µM; 330,000 tested, 2.2% active; AID 463190; S. cerevisiae tim10-1 ts strain growth, BacTiter-Glo, 24 h;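 active = inhibition of at least 40%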;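 also: mutant grown at 25 °C; 0% = DMSO wells with yeast and 100% = wells holding no yeast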
PfHsp90 set2 – inhibits growth of yeast expressing Plasmodium falciparum Hsp90; S. cerevisiae expressing PfHsp90, BacTiter-Glo ATP, 48 h; yeast lacking PDR1 and PDR3 efflux regulators; inhibition, % at 9.4 µM; 310,000 tested, 0.32% active;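 active = every replicate shows inhibition above about 80%, whatever the replicate mean, limit read from the data; inconclusive = mean inhibition reaches the set limit but some replicate falls short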;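 also: 0% = DMSO neutral controls and 100% = 20 µM radicicol positive controls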
Mot1-301 SUMO – SUMOylation pathway inhibition by Mot1-301 growth rescue; S. cerevisiae Mot1-301 growth rescue, ATP luminescence, 38.5C; percent above DMSO median, 100 means doubled; growth rescue, % at 18.8 µM; 320,000 tested, 1% active;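 active = every valid replicate shows activation above 250% relative to neutral control wells; inactive = the rest, any valid replicate at or below 250%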;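 also: OY570 slx delta 5 strain wells were the positive control but not used for scaling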
TIM10 inh – inhibits growth of TIM10 yeast strain; inhibition, % at 10 µM; S. cerevisiae TIM10 strain growth, BacTiter-Glo luminescence, 24 h; 330,000 tested, 1.4% active;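 active = inhibition of 40% or more at the single tested concentration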;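 also: wild-type TIM10 isogenic control strain grown at permissive 25 °C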
tim10-1 confirm – tim10-1 yeast growth inhibition, confirmed; shares compounds with tim10-1 inh; S. cerevisiae tim10-1 ts strain growth, BacTiter-Glo, 24 h; 7,400 tested, 56% active; inhibition, % at 20 µM;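 active = inhibition of yeast growth at or above a set limit in either of two repeat tests at 20 µM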;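 also: tim10-1 mutant grown at permissive 25 °C to find synthetic lethal compounds; 0% = DMSO yeast wells and 100% = medium wells without yeast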
tim10 confirm – TIM10 yeast growth inhibition, confirmed. shares compounds with TIM10 inh. S. cerevisiae tim10 strain growth, BacTiter-Glo luminescence, 24 h. inhibition, % at 10 µM. 4,600 tested, 63% active;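 active = inhibition of yeast growth at or above a set limit in either of two replicates at 10 µM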;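 also: this counterscreen used the strain with wild-type TIM10; 0% = yeast with DMSO and 100% = medium wells lacking yeast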
* marks the source's active call; other numbers are inactive results; i = inactive; ? = inconclusive; · = no result shown.

SMILES	tim23-1 inh	tim10-1 inh	PfHsp90 set2	Mot1-301 SUMO	TIM10 inh	tim10-1 confirm	tim10 confirm
CNS(=O)(=O)c1cn(CC(=O)NCc2ccc(F)cc2)cc1S(=O)(=O)NC	4	16	-16	3	7	·	·
CCC(=O)Nc1ccc(N2CCCCC2)c(C(=O)Nc2ccccc2C)c1	36	41*	6	-17	40*	22	38*
CCN(CC)c1ccc(-n2cc3c(=O)n(C)c(=O)n(C)c3c2)cc1	50	40*	2	-2	46*	31*	-3
CCCN(CCC)CCCNC(=O)c1cc2cc3ccc(Cl)cc3nc2o1	43	58*	-12	169	60*	39*	41*
CC1=C(C)C(C)=C(C#N)C(=C(C#N)C#N)N1	-1	20	9	3	8	·	·
Cc1noc(C)c1NC(=O)Nc1cccc2c1O[C@@H](CN(C)C(=O)Nc1ccc3c(c1)OCO3)[C@@H](C)CN([C@H](C)CO)C2=O	15	1	10	4	1	·	·
O=c1cc(CSc2nc(NCc3ccc(Cl)cc3)c3ccccc3n2)nc2ccc(Cl)cn12	·	·	5	·	·	·	·
C=CCNc1nnc(SC2CC(=O)N(c3ccc(OC)cc3)C2=O)s1 (centres undefined)	37	67*	5	6	40*	61*	46*
CC(C)CN1C(=O)C(=O)N(CC(=O)N(C)CC(=O)Nc2ccc(F)cc2)C1=O	-20	-16	25	234	5	·	·
Cc1ccc(-n2cccc2C(=S)N=P(N(C)C)(N(C)C)N(C)C)cc1	26	41*	4	36	46*	26	14
O=C1C(Cl)=C(Nc2ccc(O)cc2)C(=O)c2ccccc21	38	49*	-5	-17	45*	45*	51*
CC(C)C[C@H](NC(=O)OC(C)(C)C)c1nnc(SCc2ccccc2)o1	42	34	-20	515	15	·	·
Oc1ccc(Br)cc1-c1cc(-c2ccccc2)n[nH]1	15	47*	-4	233	58*	22	-2
CCN1C(=O)/C(=C/N(C(C)=O)c2ccccc2)N(c2ccccc2)C1=S	29	45*	2	·	50*	42*	-39
CCN1CCCC(OC(=O)c2cc(-c3ccccc3Cl)nc3ccccc23)C1 (centres undefined)	12	48*	-4	·	49*	33*	37*
CCOC(=O)c1cnc(-n2nc(C)cc2C)nc1NNc1cc(-c2ccccc2)nc(C)n1	-14	-6	·	98	2	·	·
COc1ccc(CCNC(=O)CNC(=O)c2ccc(Br)o2)cc1OC	3	8	-30	11	-2	·	·
CC1CCN(C(=O)/C(=C/c2ccccc2Cl)c2ccccc2)CC1	37	41*	-21	-10	41*	31	-27
O=[N+]([O-])c1ccc(C2=NN(CCO)C(=Nc3ccc(OC(F)(F)F)cc3)SC2)cc1	48	45*	-7	13	45*	15	32*
CCCCCCCCCOC(=O)C(CC(=O)O)N1CCOCC1 (centres undefined)	44	42*	1	-16	50*	37*	44*
Nn1c(Nc2ccccc2)nc2sc3c(c2c1=O)CCCC3	23	45*	8	4	51*	24	25
Cc1cc(C)n2nc(SCc3ccc(F)cc3Cl)nc2n1	37	2	22	80	15	·	·
COc1ccc(NC(=O)c2cccnn2)cc1	-3	22	-30	-16	-5	·	·
CC(C)(C)c1ccc(CSc2nnc(-c3ccccn3)n2Cc2ccco2)cc1	41	42*	-10	·	45*	48*	38*
CCCN(CCC)C(=S)NC(=O)c1ccc(-c2ccccc2)cc1	32	42*	-25	25	44*	16	42*
SMILES	tim23-1 inh	tim10-1 inh	PfHsp90 set2	Mot1-301 SUMO	TIM10 inh	tim10-1 confirm	tim10 confirm
Cc1ccccc1/C(N)=N/OC(=O)N1c2ccccc2Sc2ccccc21	30	72*	-6	25	74*	69*	81*
FC(F)(F)c1cccc(NC(=S)Nc2ccc(Cl)cc2Cl)c1	46	70*	7	-13	62*	47*	51*
Cc1nc([N+](=O)[O-])c(Br)n1CC(=O)c1ccc2ccccc2c1	35	59*	·	8	54*	67*	55*
CCC(C)(C)NC(=O)C(c1ccccc1Cl)N(Cc1cccnc1)C(=O)CCC(=O)Nc1cc(C)on1 (centres undefined)	-2	-11	-4	1	1	·	·
O=C(NC(=O)c1ccc(F)cc1F)Nc1ccc(Cl)cc1	-21	-12	3	2	-9	·	·
CCCN(C(=O)CSc1nnc2ccccn12)C1CCS(=O)(=O)C1 (centres undefined)	0	-5	·	33	-7	·	·
Cc1nc(C)c(-c2csc(Nc3cccc(O)c3)n2)s1	24	44*	-6	-7	48*	25	31*
CC(=O)Nc1ccc(C(=O)OCc2ccccc2Cl)cc1	36	54*	-20	i	42*	26	34*
CC(C)[C@@H]1CC[C@@H](C)c2c(-c3ccccc3)n[nH]c21	47	40*	6	-24	46*	21	49*
O=C1COc2ccc(C(=O)COC(=O)/C=C/c3ccc(Br)o3)cc2N1	10	-3	·	-17	-6	·	·
Cc1c(NS(=O)(=O)c2cccc(C(=O)NCc3cccc(Cl)c3)c2)c(=O)n(-c2ccccc2)n1C	·	·	23	·	·	·	·
O=C(CN1CCOCC1)Nc1ccc([N+](=O)[O-])cc1	5	-5	5	-7	2	·	·
S=C(NCCN1CCCCC1)Nc1ccccc1	3	5	·	165	4	·	·
O=C(c1cnn(C(=O)c2ccc(O)cc2)c1)c1ccccc1O	20	-38	·	60	-15	·	·
O=C(/C=C/c1c[nH]c2ccccc12)c1ccccc1	18	45*	33	123	53*	37*	-16
CCOCCCn1c(=O)c2ccccc2n2c(=S)[nH]nc12	12	19	18	-2	-18	·	·
